Only some compounds are listed: those with a hit (about 1.6% of all), similar ones and a draw of the others.
KCNQ2 enhance – enhances the rat KCNQ2 potassium channel. B-score at 10 µM. CHO-K1 KCNQ2, FluxOR thallium flux fluorescence; stronger effect = higher value. O88943. AID 2239. 310,000 compounds, 0.54% hits;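 active means fluorescence ratio B-score at least 3 SD of library B-scores, with initial fluorescence B-score within 3 of them, cut at about 5.3 in these data; same plate scores as AID 2156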;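 further: B-score of peak minus minimum over baseline fluorescence ratio after K+ and Tl+ stimulus; positive B-score means potentiation of KCNQ2 with more thallium influx and brighter signal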
KCNQ2 block – blocks the rat KCNQ2 potassium channel. 310,000 compounds, 1.1% hits. O88943. CHO-K1 KCNQ2, FluxOR thallium flux, 20 min; stronger effect = lower value. B-score at 10 µM;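 active means fluorescence ratio B-score at most minus 3 library SDs, with starting brightness B-score within 2 library SDs, cut at about -5.5 in these data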
The depositor's hits bear a star; i = inactive; / = not tested or not shown.

SMILES	KCNQ2 enhance	KCNQ2 block
CC(=O)Nc1ccc(S(=O)(=O)N2CCC(C(=O)NCc3ccncc3)CC2)cc1	/	i
Cc1cccc(NC(=S)NNC(=O)c2cc3c(s2)CCC(C)C3)c1C (centres undefined)	8.53*	i
CC1=NN(C(=O)c2csc(C)c2)C(O)(C(F)(F)F)C1 (centres undefined)	2.91	i
Cc1cccc(N=Cc2cc3c(cc2[N+](=O)[O-])OCO3)c1	-6.49	-6.49*
O=C(Cc1coc2cc3c(cc12)CCC3)NC1CCCCCCC1	12.4*	i
Cn1c(SCC(=O)N2c3ccccc3Sc3ccccc32)nc2ccccc21	/	i
CCN(CC)c1ccc(/C=N/N2CCN(Cc3ccc(C)cc3)CC2)c(O)c1	-6.2	-6.2*
COc1ccc(CN(C)C(=O)c2sccc2-c2ccccc2)c(OC)c1	/	i
CCN(Cc1ccccc1)C(c1ccncc1)c1nnnn1C(C)(C)C (centres undefined)	/	i
COc1cc(OC)cc(C(=O)NNC(=O)CCC(=O)c2cccs2)c1	0.77	i
C=CCN1C(=O)c2ccc(C(=O)N(CC)CC(=O)Nc3c(F)cccc3F)cc2C1=O	/	i
CCN(CC)C(=O)C1=C(C)Nc2nc3ccccc3n2C1c1cccc(OC)c1 (centres undefined)	-7.67	-7.67*
CCCCCCCC(=O)Nc1cc(C(=O)NCCC)ccc1N1CCC2(CC1)CC(c1ccccc1)=NO2	-5.98	-5.98*
O=[N+]([O-])c1ccccc1Oc1cnc2ccccc2n1	1.09	i
Nc1nc(-c2ccccc2)c(-c2ccccc2)o1	/	i
Cn1c(CNc2nc3ccccc3n2CCN2CCCCC2)nc2ccccc21	/	i
Cc1ccc(NC(=O)c2cccc(C(=O)Nc3ccc(C)c(C)c3)n2)cc1C	-6.41	-6.41*
CCc1nnc2c(NCCc3ccccc3)nc3ccccc3n12	/	i
CCOC(=O)c1c(-c2ccccc2)oc2ccc(OC(C)C(=O)O)cc12 (centres undefined)	/	i
O=C(Nc1cc(C(F)(F)F)ccc1Cl)C(Sc1ccccn1)c1ccccc1 (centres undefined)	/	i
COC(=O)c1cn(NC(=O)c2cc([N+](=O)[O-])ccc2F)c(=O)c2ccccc12	/	i
CN(C)c1ccc(-c2c(-c3ccc4c(c3)OCO4)noc2-c2ccsc2)cn1	-5.88	-5.88*
Cc1cccc(CSCCNC(=O)COc2ccc(Cl)cc2)c1	/	i
O=C(CCSCCC(=O)NCc1cccs1)NCc1cccs1	0.86	i
CCOC(=O)/C(=C\Nc1ccccc1C(F)(F)F)Sc1ncc(C(F)(F)F)cc1Cl	/	i
SMILES	KCNQ2 enhance	KCNQ2 block
Cc1cccc(/C=N/NC(=O)c2c(-c3ccccc3)noc2C)c1O	/	i
O=Nc1c(O)n(Cc2ccc(Cl)cc2Cl)c2ccccc12	-7.99	-7.99*
CC(C)(C)n1nnnc1C(c1ccc(Cl)cc1)N(Cc1cccnc1)Cc1ccco1 (centres undefined)	-6.18	-6.18*
CC(C)CCNC(=O)c1sc2ccc(S(=O)(=O)N3CCCCC3)cc2c1N	/	i
Cn1c(=O)c2c(n(Cc3ccccc3)c1=O)NC(=O)C2CC(=O)NCc1cccc(Cl)c1 (centres undefined)	0.91	i
CCCCNc1nc(=S)n(-c2ccccc2)c(C)c1C(C)=O	0.72	i
CCOC(=O)CNC(=O)C12CC3CC(CC(C3)C1)C2	0.43	i
O=C1C2C(c3ccccc3)CC=CC2[C@H](c2ccc(C(F)(F)F)cc2)N1Cc1ccccc1 (some centres undefined)	-7.77	-7.77*
COc1cccc(NC(=O)c2cccs2)c1	1.89	i
CCOC(=O)c1nnn(CC(=O)N2N=C(c3cc(C)ccc3C)CC2c2ccc(OC)cc2)c1C(=O)OCC (centres undefined)	-5.77	-5.77*
COc1ccc2c(c1)[nH]c1c(N3CCN(Cc4ccc5c(c4)OCO5)CC3)ncnc12	-8.09	-8.09*
CN(C)/C=N/c1sc2c(c1C#N)CCCCC2	1.49	i
COc1ccccc1N1CCN(C(=O)C2CCC(CNS(=O)(=O)c3ccc(NC(C)=O)cc3)CC2)CC1 (centres undefined)	/	i
CCC(c1nnnn1C(C)(C)C)N(Cc1cccs1)Cc1cc2cc(C)c(C)cc2n2nnnc12 (centres undefined)	-5.9	-5.9*
Cc1onc(-c2ccccc2)c1C(=O)N/N=C/c1c(F)cccc1Cl	1.05	i
CC(NC(=S)Nc1ccc(S(=O)(=O)N2CCOCC2)cc1)C1CC2CCC1C2 (centres undefined)	/	i
O=C(O)c1ccc(NC(=S)NC(=O)c2cccc(COc3ccccc3)c2)cc1	/	i
N=c1c2c(-c3ccccc3)c(-c3ccccc3)n(Cc3ccco3)c2ncn1CCCO	/	i
COc1cccc(-n2sc3c(c2=S)-c2cc(OC)ccc2NC3(C)C)c1	/	i
CCc1ccc(N2CC(C(=O)Nc3cccc(S(=O)(=O)N4CCCC4)c3)CC2=O)cc1 (centres undefined)	1.74	i
O=C(Nc1cc(Cl)ccc1N1CCOCC1)c1cc2ccccc2o1	/	i
N#CCc1nc(-c2cc3ccccc3oc2=O)cs1	0.89	i
O=c1[nH]cnc2scc(-c3ccsc3)c12	2.27	i
CCn1c(SCC(=O)NC(=O)c2ccccc2OC)nc2ccccc21	1.46	i
O=S(=O)(N/N=C/c1ccc(Cl)cc1)c1ccc(Cc2ncc(C(F)(F)F)cc2Cl)s1	-6.15	-6.15*
SMILES	KCNQ2 enhance	KCNQ2 block
COc1ccc(NC(=O)CN(C)C(=O)c2cc(-c3ccc(OC)cc3)nc3ccccc23)cc1	0.28	i
CCN(CC)CCn1c(NCc2ccco2)nc2ccccc21	0.5	i
Cc1nc2c(cc1NC(=O)C(C)(C)C)nc(C)n2Cc1ccccc1	7.28*	i
O=C(COc1ccc2c3c(c(=O)oc2c1)CCC3)Nc1ccccn1	/	i
Cc1ccc(NC(=O)C(=O)NNC(=O)c2ccccc2C)cc1Cl	12*	i
Fc1ccc(-c2nc3ccccc3[nH]2)cc1	0.68	i
CCCN(CCC)C(C(=O)Nc1cccc(OC)c1)c1ccccc1 (centres undefined)	-5.93	-5.93*
Cc1ccc(CN(Cc2cccnc2)C(=O)CN2C(=O)COc3ccccc32)o1	/	i
O=C(C(Cc1ccccc1)n1cccc1)N1CCN(c2cccc(Cl)c2)CC1 (centres undefined)	-5.78	-5.78*
O=C(Cc1coc2ccc3ccccc3c12)NCc1ccccc1	0.14	i
CCOCCCN(Cc1ccco1)S(=O)(=O)c1csc(C(N)=O)c1	/	i
CN(C)CCn1nnc2c(=O)oc3ccccc3c21	0.71	i
CC(=O)N1CCC(O)(c2ccc3c(c2)OCO3)CC1	1.02	i
Cc1ccc(N=Nc2ccc(O)c3ncccc23)cc1C	2.79	i
CCCCCCCCCOC(=O)C(CC(=O)O)N1CCOCC1 (centres undefined)	/	i
Cc1ccc(OCC(=O)N2CCc3ccccc3C2)c(Br)c1	/	i
CCS(=O)(=O)c1ccc(N=Nc2ccc(O)c3ncccc23)c(OC)c1	0.63	i
O=C(Nc1cccc(C(F)(F)F)c1)c1csc(-c2ccncc2)n1	0.48	i
O=C(NN=C(Cc1ccccc1)Cc1ccccc1)c1ccc(F)cc1	-5.62	-5.62*
COc1cc(NC(=O)c2ccnnc2)cc(C(=O)Nc2cccc(C(F)(F)F)c2)c1	-5.79	-5.79*

Screens deposited in PubChem by Johns Hopkins Ion Channel Center.
